Whole data set: some 24,000 sequences, median “enrichment r” near 0.99, cut for the highest 2% near 3.7. The entries come from a sample that favours the highest values as a whole.
T1: UNK ZnF1-3 (human, UniProt Q9C0B0 31-174)
T1 sequence: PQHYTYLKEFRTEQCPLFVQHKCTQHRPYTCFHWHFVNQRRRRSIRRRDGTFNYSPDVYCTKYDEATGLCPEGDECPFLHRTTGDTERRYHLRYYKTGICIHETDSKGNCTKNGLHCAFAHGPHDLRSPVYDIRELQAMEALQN

B1: chr8:117878989:117878990:-_ENSG00000164754_ENST00000297338|hu_hu|hu_hu_hu_mus_True|68_98 (ssRNA)
RNA: GGGAGUUCUACAGUCCGACGAUCCCAGAGGCCCUCGUUUACUGAGAACAAAAUGUGCGUAGAACAUUGUUCUGGCUUGCUAUGAAAUAAGAAGAAACCUGGAUCUCGGCGGGGAGCCGGGAGGGGUGGGUGGCCCGGGGAGGGCAACAGAGGAUUGAGCAUCA
B2: chr10:79719409:79719410:+_ENSMUSG00000020153_ENSMUST00000020361|mus_mus|FALSE|FALSE (ssRNA)
RNA: GGGAGUUCUACAGUCCGACGAUCCCAGAUCUUCAGCUUCUGUUCACGCUUGAUCUUCCGUUGCAGCUGCAAGAUGCCAUAAAGGAGUGCUUCGGCCGUGGGCGGGCAGCCUGGCACAUAGAUGUCCACUGGCACAAUGCGGUCCAACAGAGGAUUGAGCAUCA
B3: chr7:149068622:149068623:-_ENSMUSG00000025139_ENSMUST00000001950|mus_hu|mus_mus_mus_hu_False|38_48 (ssRNA)
RNA: GGGAGUUCUACAGUCCGACGAUCGUGAGGCCUCUGAGUGUGGCUUGUGGUCUGUCCUGGGUUAGAGUUGUUAAUAUCACGGAACAUACCACUUAAGGAGGUUCUGCCCCGCCUGACACCUUCAUUCCCAAUGGAGAAGAAAUCCAACAGAGGAUUGAGCAUCA
B4: chr7:54823571:54823572:-_ENSG00000132432_ENST00000352861|hu_mus|hu_hu_hu_mus_False|48_88 (ssRNA)
RNA: GGGAGUUCUACAGUCCGACGAUCUCCCAUGAUAGCAAAUCCUAUAGCUGUUGCCAUGGCAAUCUUCUGGAAUUCUUUUCUGUCGGGUUUAGUGCAUCUUUUAACCAGCCGAAUUGAGUCCUUUACAAACUGCCGGCUGGGCUCCAACAGAGGAUUGAGCAUCA
B5: 55316162_55316282_4585_3pUTR_ENSMUSG00000018583_ENSMUST00000018727|mouse|control|control (ssRNA)
RNA: GGGAGUUCUACAGUCCGACGAUCUGACAACAGGGACUCCUGCCUAAGAGUAUCUUGCUGCUCUUCCAGGACAUAAGUUCGAUUCCCAGCACCUGUGUAGGAGGGCUCACUCACCUGUAACUCCAGCUCCAAGGGGCCACAGGCCAACAGAGGAUUGAGCAUCA
B6: chr17:56739783:56739784:+_ENSMUSG00000071054_ENSMUST00000095224|mus_mus|FALSE|FALSE (ssRNA)
RNA: GGGAGUUCUACAGUCCGACGAUCAUAUCUGCUAAACAGGUUCUUCAGAUCCGUGGCUCUGGUUGUAGACGAAAGGCCACUAACCCAGAAAUUCCUACCACAGCUGCUGCGACCCUUCUCUUCUCGGGAAAGCCUUUUUGUAUCCAACAGAGGAUUGAGCAUCA

The binders below were run against T1, UNK ZnF1-3 (assay: nsRBNS (natural sequence RNA bind-n-seq); RBNS binding buffer (assumed for nsRBNS): 25 mM Tris pH 7.5, 150 mM KCl, 3 mM MgCl2, 0.01% Triton X-100, 500 ug/ml BSA, 20 U/ml SUPERase-In, 4 C; UNK is unkempt and MSI1 is Musashi-1; names of the RNAs are library labels; protein concentration not given here; high values mean tight binding).
In the case of B1, the binding signal is reported as 2.44 enrichment R.
In the case of B2, the binding signal is reported as 0.695 enrichment R.
B3 was tested, and the binding signal was 0.716 enrichment R.
For B4, the binding signal was 0.587 enrichment R.
B5 was tested, and the binding signal was 0.768 enrichment R.
B6 showed a binding signal of 0.796 enrichment R.

Reference: paper PMC12136788
